Compounds without any hit were thinned out: in the full panel of roughly 83,000, 20% have a hit.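 Growth was measured after 48 h exposure to one concentration of compound in 96-well plates. Values under 10 count as active.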 A number with no mark means an inactive call. Calls of active or inactive are those of the source.

The subject of the test is NCI-H522 lung. Description: NCI-60 one-dose screen, 48 h (100 = growth as untreated, 0 = no growth, -100 = all killed). Particulars: 10 µM unless noted. On the procedure:
Growth inhibition of the NCI-H522 human Non-Small Cell Lung tumor cell line is measured as a screen for anti-cancer activity. Cells are grown in 96 well plates and exposed to the test compound for 48 hours. Compounds are tested at a single concentration, which is 10^-5 M for most compounds. The reported endpoint is percent growth (GI% or GIPRCNT), where numbers from 0 - 100% represent growth inhibition, and numbers from -100% - 0 represent cell death. For example, a value of 40 represents 60% growth inhibition. A value of 0 means no net growth occurred over the course of the experiment. A value of -40 indicates 40% of cells at the beginning of the experiment died by the end of the experiment. A value of -100 means all cells are dead at the end of the experiment.
NCI-60 Human Tumor Cell Lines Screen was performed using the standard one-dose NCI protocol, which is described in more detail at https://dtp.cancer.gov/discovery_development/nci-60/default.htm.
Compounds with GIPRCNT values below 10 were considered active. Activity score was based on GIPRCNT using the following formula: […]
Score is 0 for GIPRCNT values of 100 or above, 50 for GIPRCNT values of 0, and 100 for GIPRCNT values of -100.
For the molecule `COc1ccccc1N1CCN(C2=C(Cl)C(=O)c3ncccc3C2=O)CC1`, the growth is 9.14% (active). For `C#C[C@]1(O)CC[C@H]2[C@@H]3CC=C4c5sc(Nc6cc(C)cc(C)c6)nc5CC[C@]4(C)[C@H]3CC[C@@]21C`, the growth is 42.7%. On to `O=C(Nc1ccc(N=Cc2c(O)[nH]c3ccccc23)cc1)Nc1ccc(S(=O)(=O)Nc2ncccn2)cc1`, for which the growth is 95%. On to `COc1ccc2c(c1)c(-c1nnc(N)nc1-c1c[nH]c3ccc(F)cc13)cn2C`, for which the growth was 27.2%. The value for `COc1ccc(C2c3[nH]c4ccc(Cl)cc4c3CCN2c2oc(CO)nc2C#N)cc1` (stereo not given) was 31.7%; that for `COc1cc(C(=O)c2cc(C(C)=O)c3ccc(C)cn23)cc(OC)c1OC` was 38.4%; that for `O=C(CSc1nnc(-c2ccc(Cl)cc2)n1-c1ccccc1)Nc1ccc(Cl)cc1` was 39.5%. The value for `CC(=O)OCCCCN1C=C/C(=C\C(=O)n2ccc3ccccc32)c2ccccc21` was 99.1%; that for `CN1CCN(Cc2ccc(NC(=O)c3cncc(C#Cc4cnc5ccc(OCC6COC6)nn45)c3)cc2C(F)(F)F)CC1` was -70.7% (active); that for `CS(=O)(=O)c1ccc(/C(=N/N=C(N)N)c2ccc(Cl)cc2)cc1` was 77.4%. For `Brc1cc(-c2cc(-c3ccc4c(c3)OC=CO4)[nH]n2)cs1`, the growth is 81.3%. With `CN1CCC[C@]2(C)[C@H]3CC[C@@H]4[C@@H]5[C@H]6OC[C@@]5(CCC6(C)C)CC[C@@]4(C)[C@]3(C)CC[C@H]2C1(C)C`, the growth is 96.3%.

Take `Oc1[nH]c2ccc(Cl)cc2c1N=Nc1nc(N=Nc2c(O)[nH]c3ccc(Cl)cc23)nc(N2CCCCC2)n1`: the growth is 45.2%. Take `O=C(CSc1nc2ccccc2c(=O)n1-c1ccc(Cl)c(Cl)c1)Nc1ccc(S(=O)(=O)Nc2ccc(Cl)nn2)cc1`: the growth was 90%.

On to `Cc1ccc(/C(N)=N/C(N)=N/c2nc3ccccc3s2)cc1`, for which the growth was 100%.

Take `Cc1ccsc1[C@H]1c2[nH]c3ccccc3c2C[C@H]2C(=O)N(CCCCCCC(=O)NO)CC(=O)N12`: the growth was 58.8%. For the molecule `C#C[C@]1(O)CC[C@H]2[C@@H]3CC=C4c5sc(Nc6cc(Cl)ccc6OC)nc5CC[C@]4(C)[C@H]3CC[C@@]21C`, the growth was 52.8%. Take `Cc1ccc(NC(=O)Nc2nc3ccc([N+](=O)[O-])cc3s2)cc1`: the growth is -10.6% (active). Then `O=C(CCCCCCNC(=O)C(O)(O)C(F)(F)F)Nc1ncc(-c2ccc(Br)cc2)s1`, with -44.9% (active); and `O=C(Nc1cccc(C(F)(F)F)c1)N1CCN(c2cc(-c3cn(-c4ccccc4)nc3-c3cccc(O)c3)ccn2)CC1`, with 31%; and `Cc1ccc(N2CCN(C3=C(Cl)C(=O)c4ncccc4C3=O)CC2)cc1`, with 45.2%.

For `CCCCSC1=C(Cl)CN(c2ccc(Cl)cc2)C1=O`, the growth was -4.15% (active). Take `COc1ccc2c(c1)c(-c1nc(N)nnc1-c1c[nH]c3ccccc13)cn2C`: the growth is 29.9%. Take `CCCCCCNC(=O)Oc1ccc(/C(=C(/C)c2ccc(OC)cc2)c2ccc(OCCN3CCCCCC3)cc2)cc1`: the growth is 82.4%. With `C#CCOc1ccc(/C=N/Nc2nc(-c3ccc(OC)cc3)cs2)cc1`, the growth is 70.1%. Regarding `CNC(=O)c1cc(-n2ccc3cc(NC(=O)Nc4ccc(N5CCN(C)CC5)c(C(F)(F)F)c4)ccc32)ccn1`, the growth was 101%. Consider `N#Cc1c(-c2cccs2)c(C#N)c(=O)n(Cc2nc3ccccc3[nH]2)c1N`, for which the growth is 95.1%. The value for `Cc1ccc(C(=O)Nc2ccc(CNCCN3CCNCC3)c(C(F)(F)F)c2)cc1C#Cc1cnc2cccnn12` was -33.9% (active); that for `O=C1CSC(c2cn(-c3ccccc3)nc2-c2ccc(Cl)cc2)N1c1ccccc1` (stereo not given) was 95.7%; that for `CN1CCN(CCNc2nc(-c3cccc(NS(=O)(=O)c4cccc5c(N(C)C)cccc45)c3)cs2)CC1` was 69.4%. The value for `O=c1c2cc(-c3ccc(F)cc3F)ccc2n(Nc2ccccc2)c(=O)n1-c1cccc(C(F)(F)F)c1` was -5.32% (active); that for `Fc1cc(F)cc(NNC(=S)c2ccccc2)c1` was 37%. The value for `COc1ccc(C2CC(c3cccc(OCCCCOc4cccc(C5=NOC(c6ccc(OC)cc6)C5)c4)c3)=NO2)cc1` (stereo not given) was 86.4%; that for `N#Cc1c(-c2ccc(Br)cc2)cc(-c2c[nH]c3ccccc23)nc1N` was 11%. For the molecule `CN1CCN(c2ccc(Nc3nc(NCCCNS(=O)(=O)c4ccccc4)c4sccc4n3)cc2)CC1`, the growth was 44.8%. For the molecule `N#C/C(=C\c1cccc2c1OCO2)C(=O)Nc1sc2c(c1C#N)CCCC2`, the growth is 94.2%. With `Cc1ccc(S(=O)(=O)NCCCNc2nc(Nc3ccc(N4CCN(C)CC4)cc3)nc3ccsc23)cc1`, the growth is -5.6% (active). In the case of `CCCCSC1=C(Cl)CN(c2ccccc2)C1=O`, the growth is -9.23% (active).

On to `CN1CCN(c2ccc(Nc3nc(NCCCNS(=O)(=O)c4cccc(F)c4)c4sccc4n3)cc2)CC1`, for which the growth was -1.42% (active). The value for `O=C(CCCCCCN1CC(=O)N2[C@@H](c3ccc(Cl)s3)c3[nH]c4ccccc4c3C[C@H]2C1=O)NO` was 3.19% (active).

The values above are taken from PubChem BioAssay (NCI).
